According to PubChem BioAssay AID1209 (Sanford-Burnham Center for Chemical Genomics, 2008):
Out of some 190,000 compounds screened, about 810 (0.43%) were called active. No stated cut-off is given here; in the data, active means inhibition above about 50%; inactive means the rest. Shown is part of a subset that was picked to be rich in actives.

Each compound was assayed against Mannose-6-phosphate isomerase (Homo sapiens) (UniProt P34949) (assay: MPI enzyme activity inhibition – biochemical, fluorescence intensity, coupled assay, primary screen (AID 1209;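 further: plate controls were DMSO vehicle for no effect and wells lacking substrate for full effect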)). Details: purified PMI enzyme, at 20 µM, stronger effect = higher value.
Mannose-6-phosphate isomerase (Homo sapiens), sequence (P34949 whole entry, looked up): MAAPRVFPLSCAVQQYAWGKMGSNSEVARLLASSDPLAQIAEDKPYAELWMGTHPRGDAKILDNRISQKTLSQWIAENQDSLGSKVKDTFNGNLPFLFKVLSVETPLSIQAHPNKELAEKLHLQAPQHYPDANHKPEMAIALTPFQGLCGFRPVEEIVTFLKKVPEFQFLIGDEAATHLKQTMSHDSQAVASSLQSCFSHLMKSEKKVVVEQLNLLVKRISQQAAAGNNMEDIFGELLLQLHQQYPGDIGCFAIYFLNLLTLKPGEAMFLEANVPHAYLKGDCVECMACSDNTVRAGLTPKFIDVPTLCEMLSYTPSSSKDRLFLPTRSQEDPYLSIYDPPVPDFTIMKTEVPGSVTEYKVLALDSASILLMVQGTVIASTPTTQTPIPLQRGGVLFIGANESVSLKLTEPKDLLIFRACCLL

inhibition, inactive:
COCCNC(=O)C(c1cccs1)N(C(=O)Cn1nnc2ccccc21)c1cccc(C)c1 (stereo not given) 5.9%, O=C(NC(NC(=O)c1ccccc1)c1ccccc1)c1ccccc1 -8.6%, CC1CCN(C(=O)CCc2nnc(-c3ccccc3)o2)CC1 1.6%, CCOC(=O)c1c(NC(=O)Nc2ccc(Cl)cc2)sc(C)c1C 2.4%, O=C1CNC(=O)N1CC(O)Cn1c2ccccc2c2ccccc21 (stereo not given) 5.5%, CC(=O)c1cnn(-c2cc(Oc3cccc(C)c3)ncn2)c1C 16.6%, NC(=O)C1=C[C@H](c2coc3ccccc3c2=O)C[C@H](OCc2ccc(CO)cc2)O1 -2.4%, Cc1cc(C)c(S(=O)(=O)Nc2ccc(O)c(Sc3ncn[nH]3)c2)c(C)c1 6.8%, Cn1c(COc2ccc([N+](=O)[O-])cc2)nnc1SCC(N)=O -9.7%, O=C(COC(=O)CCOc1ccccc1)Nc1ncc(Cl)cc1Cl -1%, Cc1nc(C)c(C(=O)NNC(=O)c2ccc(Br)cc2)s1 6.9%, CCCSc1nnc2[nH]c(=O)cc(N)n12 -1.4%, COC(=O)C(C(=O)OC)=C(/C=C/C=C/N(C)C)N(C)C 2.5%, CCOC(=O)c1ccc(N2C(=O)CC(N(C)CCc3ccc(OC)c(OC)c3)C2=O)cc1 (stereo not given) 16.4%, O=C(/C=C/c1ccc([N+](=O)[O-])cc1)N(c1ccccn1)C1CCCCC1 -38.1%, O=C(COC(=O)C(Cc1ccccc1)NC(=O)c1ccccc1)c1ccccc1 (stereo not given) 6.8%, NC(=S)Nc1cccc2cnccc12 16.4%, C/C(O)=c1/ccc2cccc3nc(C)nc1c23 42.6%, OCc1ccc(O)c2ncccc12 27%, O=C(NCc1ccccc1)NCC12CC3CC(CC(C3)C1)C2 1.8%, Cc1ccc(COc2ccc(Br)cc2/C=N/O)cc1 19.7%, Cc1ccc(SCc2ccc(C(=O)NCc3ccncc3)cc2)cc1 0.9%, Cc1cccc(OC(=O)c2cncc(Br)c2)c1 -2.9%, CCn1c(COc2ccccc2OC)nnc1SCC#N 5.9%

inhibition, active:
CCC(C)C1=CC(=Nc2c(C)n(C)n(-c3ccccc3)c2=O)C=C(C(C)CC)C1=O (stereo not given) 52.2%, Oc1ccc2ccccc2c1C=Nc1ccc(Cl)cn1 56.1%, Cc1cccc(NCc2ccc(O)c3ncccc23)c1C 60.4%, CCOc1ccc2c(c1)n([O-])c1c([n+]2=O)CCCC1 56.8%, Cc1noc(C)c1CSc1nc2cc(S(=O)(=O)N3CCOCC3)ccc2o1 53.1%, COc1ccc(C(=O)Oc2ccc(C(=S)N3CCOCC3)cc2)cc1 51%
